HepG2 viability = qHTS for Inhibitors of TGF-b: Cytotox Counterscreen; HepG2 CAGA-GFP viability, ATP luminescence, 18 h; Potency, µM (highest dose often 46.1 µM), without a hit: at the top dose activity change, negative = cytotoxicity, most hits filed as cytotoxic; 410,000 tested, 0.76% active; AID 588856, 2011
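CellTiter-Glo luminescence gave cytotoxicity after 18 hours at 37 degrees C. The cells were HepG2 CAGA-GFP in 1% FBS DMEM, stimulated with 500 pg/mL TGF-beta after compound addition. %Activity was normalised to no-cell wells (complete cell-killing) and DMSO (no toxicity), and curves were fitted and classified.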
S2 tox = Viability Counterscreen for Primary qHTS for Inhibitors of ATXN expression; S2 cells (HEK-293 line with an ATXN2-luciferase reporter) viability, CellTiter-Fluor protease fluorescence, 24 h; Potency, µM (doses to about 56.7 µM), hits mostly cytotoxic; 400,000 tested, 0.49% active; AID 651635, 2014; note: nearly all actives have a fitted effect of over 40% in size
Anesthetic bind = qHTS Assay for Identification of Novel General Anesthetics. Ferritin light chain (Equus caballus), P02791. apoferritin/1-aminoanthracene competitive binding, fluorescence. Potency, µM (top dose mostly 77.5 µM), for inactives: top-dose activity change, negative = displacement, actives largely listed as inhibitors. 350,000 tested, 0.074% active. AID 485281, 2010; note: % is set by controls: 0 for no effect and ±100 for the full control effect; nearly all actives have a fitted effect of over 20% in size
Target sequence (P02791 2-175 limits assumed): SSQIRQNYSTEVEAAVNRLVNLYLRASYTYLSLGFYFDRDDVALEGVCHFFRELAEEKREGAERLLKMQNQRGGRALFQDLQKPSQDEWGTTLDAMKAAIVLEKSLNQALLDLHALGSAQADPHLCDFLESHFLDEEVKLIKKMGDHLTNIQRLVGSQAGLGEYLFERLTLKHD
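Concentration-response curves derived by four-parameter Hill fitting of normalized fluorescence, where compounds displaced 1-AMA from 10 uM horse apoferritin following a brief 10 min room-temperature incubation; propofol titration acted as positive control.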
ATXN2 expr inh = Primary qHTS for Inhibitors of ATXN expression; Potency, µM (highest dose often 57 µM), without a hit: top-dose activity change, negative = inhibition, actives largely listed as inhibitors; 360,000 tested, 0.72% active; AID 1745845, 2022; HEK-293 ATXN2-luciferase reporter, luminescence, 24 h; note: % is set by controls: 0 for no effect and ±100 for the full control effect; nearly all actives have a fitted effect of over 55% in size
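ATXN2-luciferase reporter cells (luciferase flanked by upstream and downstream ATXN2 gene portions) were treated 24 h at 37 °C with compounds at up to 57 uM. SteadyGlo luminescence gave expression; GF-AFC fluorescence gave viability.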
TGFb SMAD3 inh = qHTS for Inhibitors of TGF-b | HepG2 CAGA-GFP TGF-b/SMAD3 reporter, GFP fluorescence, 18 h; TGF-beta stimulated, 500 pg/mL final | Potency, µM (titrated, usually from 46.1 µM), for inactives: at the highest dose activity, negative = inhibition, usual class: inhibitors | 410,000 tested, 1.2% active; note: % is set by controls: 0 for no effect and ±100 for the full control effect; nearly all actives have a fitted effect of over 65% in size
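Per well, imaged GFP fluorescence of HEPG2 CAGA-GFP cells gives the signal; cells get compound, then TGF-beta (500 pg/mL final), 18 h at 37 degrees C; %Activity versus -TGF-beta and +DMSO controls.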
The depositor's hits bear a star; ! = not active in a repeat; [ ] = remark or other dose. Rows were chosen to be rich in hits. Some 2.4% of all compounds tested hit in one or more screens of this group. Calls come from the whole dose curve; as a rule, active = well fitted curve in the direction sought with a large enough effect; inconclusive = small, poorly fitted or top-dose-only effect, or another doubt; inactive = no such curve, though single readings can be large; an effect the other way counts as inactive or inconclusive. Potency is the fitted concentration of half-maximal effect.

`COC(=O)[C@H](C)N(Cc1ccc(Cl)c(Cl)c1)S(=O)(=O)CCN1CCN(c2ccccc2)CC1` gave HepG2 viability -7%, S2 tox inactive, ATXN2 expr inh -12% and TGFb SMAD3 inh 11µM*.
C#Cc1cccc(Nc2nc(NCc3ccccc3OC)nc3ccsc23)c1 was read as HepG2 viability -54%, S2 tox 20µM*, ATXN2 expr inh 20µM* and TGFb SMAD3 inh 11µM*.
For COc1ccc(CC(=O)Nc2ccc3nc(Nc4cccc(Cl)c4)cc(C)c3c2)cc1 the results were HepG2 viability -20%, S2 tox inactive, Anesthetic bind 734%, ATXN2 expr inh inconclusive and TGFb SMAD3 inh inconclusive.
COC(=O)c1ccc(NC(=O)c2nc(S(=O)(=O)Cc3ccccc3F)ncc2Cl)cc1 was read as HepG2 viability 13µM* and TGFb SMAD3 inh 6.3µM*.
`Cn1c(Nc2ccc(C(F)(F)F)cc2)nc2cc(Oc3ccnc(-c4ncc(C(F)(F)F)[nH]4)c3)ccc21` gave ATXN2 expr inh -19%.
For COc1ccc(-c2cn(Cc3ccc4ccccc4c3)nn2)cc1 the results were HepG2 viability -8%, S2 tox inactive, Anesthetic bind 0%, ATXN2 expr inh -3% and TGFb SMAD3 inh -10%.
For O=C(CC(c1ccccc1)c1cc(Br)ccc1O)NCCN1CCOCC1 (stereo not drawn) the results were HepG2 viability -13%, S2 tox inactive, Anesthetic bind -18%, ATXN2 expr inh -5% and TGFb SMAD3 inh -1%.
Screening Oc1cccc(-c2nc3ncccn3c2Nc2cccc(C(F)(F)F)c2)c1 returned HepG2 viability -69%, S2 tox inconclusive, Anesthetic bind 48%, ATXN2 expr inh inconclusive and TGFb SMAD3 inh 13µM*.
O=c1[nH]c(=O)n([C@H]2C[C@H](O)[C@@H](CO)O2)cc1C(F)(F)F was read as HepG2 viability -13%, S2 tox inactive, Anesthetic bind 4%, ATXN2 expr inh 2µM*! and TGFb SMAD3 inh -6%.
Screening Cc1ccc(-n2c(Cl)c(Cl)nc(Cl)c2=O)cc1 returned HepG2 viability 7.1µM*, Anesthetic bind -9%, ATXN2 expr inh 5.3µM* and TGFb SMAD3 inh 5µM*.
`COc1ccc(C(=O)NCC(=O)OCC(=O)c2ccc3c(c2)OCCO3)cc1` gave HepG2 viability -5%, S2 tox inactive, Anesthetic bind 13µM*, ATXN2 expr inh 2% and TGFb SMAD3 inh -3%.
`O=S1(=O)C[C@@H](N2CCN(CC3CC3)CC2)[C@H](COCc2ccccc2)N1` gave HepG2 viability 8%, S2 tox inactive, ATXN2 expr inh -3% and TGFb SMAD3 inh 1%.
C[C@H](CO)N1C[C@H](C)[C@@H](CN(C)C(=O)Nc2ccc(C(F)(F)F)cc2)Oc2c(NC(=O)Cc3ccccc3)cccc2C1=O was read as HepG2 viability -8%, S2 tox inactive, ATXN2 expr inh -1% and TGFb SMAD3 inh -16%.
Screening Cc1cc(C(=O)CCl)c(C)n1CCc1ccccc1 returned HepG2 viability 7.9µM*, S2 tox inconclusive, Anesthetic bind inconclusive, ATXN2 expr inh -33%[11.3 µM] and TGFb SMAD3 inh inconclusive.
For CCC(CC)C(=O)N(C)c1c(C)nc2c(OCc3cccc(Cl)c3)cccn12 the results were HepG2 viability -18%, S2 tox inactive, ATXN2 expr inh inconclusive and TGFb SMAD3 inh -10%.
For O=C(O)/C=C/c1cn(Cc2ccccc2)nc1-c1ccccc1 the results were HepG2 viability -1%, S2 tox inactive, Anesthetic bind -5%, ATXN2 expr inh 5% and TGFb SMAD3 inh 0%.
`COc1ccc2nc(NC(=O)CN3C(=O)NC4(CCCCC4)C3=O)sc2c1` gave HepG2 viability 4.5µM*, S2 tox inconclusive, Anesthetic bind -14%, ATXN2 expr inh 6% and TGFb SMAD3 inh 1%.
Screening Cc1cc(OCCCCCNCCO)cc(C)c1Cl returned HepG2 viability 11µM*, S2 tox inactive, Anesthetic bind inconclusive, ATXN2 expr inh inconclusive and TGFb SMAD3 inh inconclusive.
`C=CCN=C1NN=C(c2cc(C)n(CC=C)c2C)CS1` gave HepG2 viability -14%, S2 tox inactive, Anesthetic bind 1%, ATXN2 expr inh 27µM* and TGFb SMAD3 inh -19%.
`COc1cccc(-c2nnc3n2N=C(c2c(OC)cccc2OC)CS3)c1OC` gave Anesthetic bind -19%.
`Cc1[nH]n2c(=O)cc(-c3ccc(Cl)cc3)nc2c1-c1ccccc1` gave HepG2 viability -43%, S2 tox inactive, Anesthetic bind 8%, ATXN2 expr inh 3.5µM* and TGFb SMAD3 inh 10µM*.
`N#Cc1cccc2c1-c1ccccc1/C2=N/NC(N)=O` gave HepG2 viability -5%, S2 tox inconclusive, Anesthetic bind -6%, ATXN2 expr inh inconclusive and TGFb SMAD3 inh -6%.
O=[N+]([O-])c1ccc(N/N=C/c2cn(-c3ccccc3)nc2-c2ccccc2)cc1 was read as HepG2 viability -37%, S2 tox inactive, Anesthetic bind -8%, ATXN2 expr inh -2% and TGFb SMAD3 inh -6%.
`COc1cc(/C=C2\OC(=O)c3c(OC)cccc32)ccc1O` gave HepG2 viability 2%, S2 tox inactive, Anesthetic bind 262%, ATXN2 expr inh 59% and TGFb SMAD3 inh -3%.
`CC(=O)c1ccc(Nc2ccc([N+](=O)[O-])c3nonc23)cc1` gave HepG2 viability -19%, S2 tox inconclusive, Anesthetic bind -22% and TGFb SMAD3 inh 11µM*.
COc1ccc(C2=C(Nc3ccc(C)c(C)c3)c3ccccc3C2=O)cc1 was read as HepG2 viability -21%, S2 tox inactive, Anesthetic bind inconclusive, ATXN2 expr inh 3% and TGFb SMAD3 inh -22%.
For Cc1ccc(NC(=S)NC(NC(=O)c2ccccc2C)C(Cl)(Cl)Cl)c(C)c1 (stereo not drawn) the results were HepG2 viability -31%, S2 tox inactive, Anesthetic bind inconclusive, ATXN2 expr inh 1% and TGFb SMAD3 inh 22µM*.
`COc1ccccc1-c1cc(C(F)(F)F)nc(S(=O)(=O)CCCC(=O)Nc2cc(OC)c(OC)c(OC)c2)n1` gave HepG2 viability -15%, S2 tox inactive, Anesthetic bind -12%, ATXN2 expr inh 15% and TGFb SMAD3 inh 2%.
For CN(Cc1ccccc1)C(=O)CC(c1ccccc1)c1cc(Cl)ccc1O (stereo not drawn) the results were HepG2 viability -100%, S2 tox inactive, Anesthetic bind -12%, ATXN2 expr inh -36% and TGFb SMAD3 inh 16µM*.
`CC(=O)OC(C(=O)N1CCN(c2ccc(F)cc2)CC1)c1ccccc1` (stereo not drawn) gave HepG2 viability -10%, S2 tox inactive, Anesthetic bind 2%, ATXN2 expr inh -8% and TGFb SMAD3 inh -10%.
`O=C1CCCC(=O)C1C(=O)c1ccc(C(F)(F)F)cc1[N+](=O)[O-]` gave ATXN2 expr inh 11%.

Bioassay records from PubChem BioAssay.
